# Experimental data reported in PubChem BioAssay (EPA / NIEHS).
# Where “and” joins values, the source holds several entries; their conditions need not be identical. Equal entries are not always repeated. Results filed as inconclusive are left out. More than one record can exist for a structure, and the calls need not agree. Calls of active or inactive are those of the source. The calls were made as follows, unless noted: active = hit-call score of the fitted dose curve at least 0.9, where 1 is the maximum; inactive = score below 0.9.
# What was measured:
# [1] = target: human Retinoid X Receptor beta (RXRb), RXRB (gene 6257) (UniProt P28702); experiment: ATG_RXRb_TRANS: Attagene TRANS-FACTORIAL HepG2 Assay for human Retinoid X Receptor beta (RXRb) (AID 2283013; active = hit-call score of the fitted dose curve at least 0.9, where 1 is the maximum)
# Sequence of human Retinoid X Receptor beta (RXRb), RXRB (gene 6257) (P28702 whole entry, looked up, the tested form may be a part): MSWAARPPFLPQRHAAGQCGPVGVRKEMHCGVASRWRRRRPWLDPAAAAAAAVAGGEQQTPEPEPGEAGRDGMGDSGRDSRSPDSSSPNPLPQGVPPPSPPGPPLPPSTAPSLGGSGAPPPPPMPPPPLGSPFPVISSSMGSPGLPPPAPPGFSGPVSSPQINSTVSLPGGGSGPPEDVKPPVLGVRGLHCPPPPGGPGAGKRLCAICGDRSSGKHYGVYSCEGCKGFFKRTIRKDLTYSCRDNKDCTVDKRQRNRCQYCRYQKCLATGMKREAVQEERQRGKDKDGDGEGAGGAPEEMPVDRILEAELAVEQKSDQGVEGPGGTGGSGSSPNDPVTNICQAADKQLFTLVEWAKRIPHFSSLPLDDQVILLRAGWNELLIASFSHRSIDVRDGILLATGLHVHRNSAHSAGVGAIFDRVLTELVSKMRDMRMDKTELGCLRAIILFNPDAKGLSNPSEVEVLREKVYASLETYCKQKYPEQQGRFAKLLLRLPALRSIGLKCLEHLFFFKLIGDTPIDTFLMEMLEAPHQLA
# Outline: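 HepG2 cells were transiently transfected with multiplexed GAL4-UAS reporters and a chimeric RXRb-Gal4 construct, then exposed for 24 h. Reporter mRNA was quantified by RT-PCR, FAM labeling, HpaI digestion and capillary electrophoresis; gain of signal was scored against DMSO.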
# [2] = target: human Thyroid Receptor alpha (THRa1), THRA (gene 7067) (UniProt P10827); experiment: ATG_THRa1_TRANS: Attagene TRANS-FACTORIAL HepG2 Assay for human Thyroid Receptor alpha (THRa1) (AID 2283014; active = hit-call score of the fitted dose curve at least 0.9, where 1 is the maximum)
# Sequence of human Thyroid Receptor alpha (THRa1), THRA (gene 7067) (P10827 whole entry, looked up, the tested form may be a part): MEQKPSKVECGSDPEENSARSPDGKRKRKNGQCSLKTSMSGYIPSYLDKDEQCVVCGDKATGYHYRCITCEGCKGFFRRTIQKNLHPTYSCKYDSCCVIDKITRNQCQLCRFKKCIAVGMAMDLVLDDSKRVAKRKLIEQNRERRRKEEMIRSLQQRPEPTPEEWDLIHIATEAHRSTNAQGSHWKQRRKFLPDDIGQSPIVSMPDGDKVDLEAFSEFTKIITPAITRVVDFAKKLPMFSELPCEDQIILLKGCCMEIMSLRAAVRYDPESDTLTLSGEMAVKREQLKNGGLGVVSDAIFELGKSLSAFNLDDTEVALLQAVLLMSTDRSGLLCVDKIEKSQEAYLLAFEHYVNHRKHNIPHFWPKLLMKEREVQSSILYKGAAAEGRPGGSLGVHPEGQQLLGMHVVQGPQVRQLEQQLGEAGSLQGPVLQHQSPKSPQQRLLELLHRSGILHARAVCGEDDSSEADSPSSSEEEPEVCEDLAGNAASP
# Outline: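 HepG2 cells transiently transfected with multiplexed GAL4-UAS reporter units for exogenous chimeric THRa1-Gal4; reporter mRNA measured 24 h after dosing by RT-PCR, 6-FAM labelling, HpaI digestion and capillary electrophoresis. Gain-of-signal fitted versus DMSO baseline.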
# [3] = read-out: Monocyte Chemoattractant Protein-1 (MCP1), CCL2 (gene 6347); experiment: BSK_3C_MCP1: BioMAP Diversity Plus: 3C Assay for Monocyte Chemoattractant Protein-1 (MCP1) Biomarker Activity (AID 2283017); conditions: primary human endothelial cells (HUVEC); actives raise or lower the signal
# Outline: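 Primary human umbilical vein endothelial cells (3C system) were exposed to test chemical for 24 h, after which MCP-1 was quantified by ELISA. Activity was fitted bidirectionally against DMSO as negative control and baseline.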
# [4] = read-out: Monocyte Chemoattractant Protein-1 (MCP1), CCL2 (gene 6347); experiment: BSK_4H_MCP1: BioMAP Diversity Plus: 4H Assay for Monocyte Chemoattractant Protein-1 (MCP1) Biomarker Activity (AID 2283018); conditions: primary human endothelial cells (HUVEC); actives raise or lower the signal
# Outline: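 Human umbilical vein endothelial cells (4H system) exposed to chemicals for 24 h in 96-well format. MCP-1 measured by ELISA; bidirectional fitting against DMSO, with SRB total-protein staining in parallel cultures for cytotoxicity.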
# [5] = read-out: Human Leukocyte Antigen - DR isotype (HLADR), HLA-DRA (gene 3122); experiment: BSK_3C_HLADR: BioMAP Diversity Plus: 3C Assay for Human Leukocyte Antigen - DR isotype (HLADR) Biomarker Activity (AID 2283019); conditions: primary human endothelial cells (HUVEC); actives raise or lower the signal;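 as to outcome: ELISA of cell-surface HLA-DR on HUVEC 24 h after dosing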
# Outline: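 Primary human umbilical vein endothelial cells (3C system) were dosed with compound and cell-surface HLA-DR was quantified by ELISA at 24 h. Activity was fitted bidirectionally against DMSO as negative control and baseline.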
# [6] = read-out: Interleukin-8 (IL8), CXCL8 (gene 3576); experiment: BSK_3C_IL8: BioMAP Diversity Plus: 3C Assay for Interleukin-8 (IL8) Biomarker Activity (AID 2283020); conditions: primary human endothelial cells (HUVEC); actives raise or lower the signal
# Outline: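 Primary human umbilical vein endothelial cells were dosed for 24 h. IL-8 was quantified by ELISA and fitted bidirectionally against DMSO. Cytotoxicity was assessed in parallel cultures by SRB staining at 560 nm.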
# [7] = read-out: Monokine induced gamma interferon (MIG), CXCL9 (gene 4283); experiment: BSK_3C_MIG: BioMAP Diversity Plus: 3C Assay for Monokine induced gamma interferon (MIG) Biomarker Activity (AID 2283021); conditions: primary human endothelial cells (HUVEC); actives raise or lower the signal;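 as to AC50: MIG protein level measured by immunoassay in the treated endothelial cultures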
# Outline: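 HUVEC primary endothelial cultures dosed with chemical; MIG quantified by ELISA at 24 h. Data fitted bidirectionally against DMSO control, with parallel SRB total-protein staining for cytotoxicity.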
# [8] = BSK_3C_SRB: Viability Assessment in the BioMAP Diversity Plus: 3C Assay (AID 2283023); conditions: primary human endothelial cells (HUVEC);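 also: fitted both ways against DMSO so a hit may be signal rise or drop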
# Outline: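 Primary human umbilical vein endothelial cells in the 3C system were read 24 h after compound dosing. Total protein was stained with 0.1% sulforhodamine B after 10% TCA fixation and read at 560 nm, with bidirectional fitting against DMSO as baseline.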
# [9] = read-out: Matrix Metallopeptidase 1 (MMP1), MMP1 (gene 4312); experiment: BSK_BE3C_MMP1: BioMAP Diversity Plus: BE3C Assay for Matrix Metallopeptidase 1 (MMP1) Biomarker Activity (AID 2283024); conditions: primary human bronchial epithelial cells; actives raise or lower the signal
# Outline: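 Human primary bronchial epithelial cells (BE3C system) dosed for 24 h; MMP-1 quantified by ELISA. Bidirectional fit against DMSO; cytotoxicity tracked in parallel cultures by SRB total-protein staining.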
# [10] = BSK_3C_Vis: BioMAP Diversity Plus: 3C Assay for Morphology Visualization (AID 2283025); conditions: primary human endothelial cells (HUVEC);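 also: fitted both ways so gain or loss versus DMSO counts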;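 as to AC50: light microscopy image of cell morphology used as background control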
# Outline: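 Human umbilical vein endothelial cell morphology was inspected by light microscopy 24 h after chemical dosing; scored bidirectionally relative to DMSO.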
# [11] = read-out: Pselectin, SELP (gene 6403); experiment: BSK_4H_Pselectin: BioMAP Diversity Plus: 4H Assay for Pselectin Biomarker Activity (AID 2283026); conditions: primary human endothelial cells (HUVEC); actives raise or lower the signal
# Outline: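 Primary human umbilical vein endothelial cells were treated 24 h, and cell-surface P-selectin was then quantified by ELISA. Bidirectional fit versus DMSO; cytotoxicity checked in parallel cultures by SRB total-protein staining.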
# [12] = BSK_4H_SRB: Viability Assessment in the BioMAP Diversity Plus: 4H Assay (AID 2283027); conditions: primary human endothelial cells (HUVEC);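 also: cells exposed to compound for 24 h before staining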;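 as to AC50: curves fitted both ways versus DMSO so AC50 may be loss or gain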
# Outline: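 Human umbilical vein endothelial cells, 24 h after chemical dosing; total protein measured by 0.1% sulforhodamine B staining after 10% TCA fixation, read at 560 nm. Bidirectional fitting against DMSO.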
# [13] = BSK_BE3C_SRB: Viability Assessment in the BioMAP Diversity Plus: BE3C Assay (AID 2283028); conditions: primary human bronchial epithelial cells;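 as to AC50: fitted both ways so AC50 may mark signal gain or loss versus DMSO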
# Outline: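 Human primary bronchial epithelial cells were exposed to test chemicals for 24 h. Total protein in parallel cultures was then measured by staining with 0.1% sulforhodamine B after 10% TCA fixation, with absorbance read at 560 nm. Activity was fitted bidirectionally against DMSO.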
# [14] = read-out: Thrombomodulin, THBD (gene 7056); experiment: BSK_3C_Thrombomodulin: BioMAP Diversity Plus: 3C Assay for Thrombomodulin Biomarker Activity (AID 2283029); conditions: primary human endothelial cells (HUVEC); actives raise or lower the signal
# Outline: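 Human umbilical vein endothelial cells were exposed to chemicals for 24 h; cell-surface thrombomodulin quantified by ELISA, with bidirectional fitting against DMSO baseline.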
# [15] = read-out: Urokinase-type plasminogen activator receptor (uPAR), PLAUR (gene 5329); experiment: BSK_4H_uPAR: BioMAP Diversity Plus: 4H Assay for Urokinase-type plasminogen activator receptor (uPAR) Biomarker Activity (AID 2283030); conditions: primary human endothelial cells (HUVEC); actives raise or lower the signal
# Outline: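 Primary human umbilical vein endothelial cells were exposed to chemical for 24 h before cell-surface uPAR was quantified by ELISA. Activity was fitted bidirectionally against the DMSO negative control baseline.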
# [16] = read-out: Vascular endothelial growth factor receptor 2 (Homo sapiens) (UniProt P35968); experiment: BSK_4H_VEGFRII: BioMAP Diversity Plus: 4H Assay for Vascular endothelial growth factor receptor 2 (VEGFR2) Biomarker Activity (AID 2283031); conditions: primary human endothelial cells (HUVEC); actives raise or lower the signal;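 as to AC50: cell-surface VEGFR2 protein level quantified by ELISA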
# Outline: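 Primary human umbilical vein endothelial cells in the BioMAP 4H system were dosed with test chemical, and 24 h later VEGFRII was measured by ELISA. Activity was fitted bidirectionally against DMSO as negative control and baseline.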
# [17] = target: human Vitamin D Receptor (VDR), VDR (gene 7421) (UniProt P11473); experiment: ATG_VDR_TRANS: Attagene TRANS-FACTORIAL HepG2 Assay for human Vitamin D Receptor (VDR) (AID 2283022; active = hit-call score of the fitted dose curve at least 0.9, where 1 is the maximum)
# Sequence of human Vitamin D Receptor (VDR), VDR (gene 7421) (P11473 whole entry, looked up, the tested form may be a part): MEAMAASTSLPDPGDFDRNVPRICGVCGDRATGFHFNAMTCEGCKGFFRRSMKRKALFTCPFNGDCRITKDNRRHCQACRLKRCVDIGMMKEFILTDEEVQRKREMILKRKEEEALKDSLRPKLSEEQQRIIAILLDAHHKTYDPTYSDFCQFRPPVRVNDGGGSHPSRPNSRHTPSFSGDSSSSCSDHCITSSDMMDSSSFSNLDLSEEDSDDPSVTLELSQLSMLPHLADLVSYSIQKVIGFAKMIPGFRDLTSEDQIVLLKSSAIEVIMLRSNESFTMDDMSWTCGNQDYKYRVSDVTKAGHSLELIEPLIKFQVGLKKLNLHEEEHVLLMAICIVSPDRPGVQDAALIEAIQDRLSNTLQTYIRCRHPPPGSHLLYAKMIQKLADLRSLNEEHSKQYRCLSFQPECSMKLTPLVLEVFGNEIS
# Outline: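 HepG2 cells were transiently transfected with multiple GAL4-UAS reporter units, so signal reflects exogenous chimeric receptor-Gal4 activity. After 24 h compound exposure, reporter mRNA was measured by RT-PCR, fluorescent labelling and capillary electrophoresis, fitted for gain of signal versus DMSO.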
# [18] = read-out: Interleukin-1 alpha (IL1a), IL1A (gene 3552); experiment: BSK_BE3C_IL1a: BioMAP Diversity Plus: BE3C Assay for Interleukin-1 alpha (IL1a) Biomarker Activity (AID 2283016); conditions: primary human bronchial epithelial cells; actives raise or lower the signal
# Outline: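 Human primary bronchial epithelial cells, 24 h chemical exposure; IL-1a quantified by ELISA, fitted bidirectionally against DMSO. Cytotoxicity assessed in parallel by SRB total-protein staining at the time of measurement.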
# [19] = read-out: E-selectin (Homo sapiens) (UniProt P16581); experiment: BSK_3C_Eselectin: BioMAP Diversity Plus: 3C Assay for Eselectin Biomarker Activity (AID 2283015); conditions: primary human endothelial cells (HUVEC); actives raise or lower the signal
# Outline: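 Primary human umbilical vein endothelial cells (3C system) were dosed with chemical and cell-surface E-selectin measured by ELISA 24 h later. Bidirectional curve fitting used DMSO as negative control and baseline.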
# Sequence of E-selectin (Homo sapiens) (P16581 whole entry, looked up): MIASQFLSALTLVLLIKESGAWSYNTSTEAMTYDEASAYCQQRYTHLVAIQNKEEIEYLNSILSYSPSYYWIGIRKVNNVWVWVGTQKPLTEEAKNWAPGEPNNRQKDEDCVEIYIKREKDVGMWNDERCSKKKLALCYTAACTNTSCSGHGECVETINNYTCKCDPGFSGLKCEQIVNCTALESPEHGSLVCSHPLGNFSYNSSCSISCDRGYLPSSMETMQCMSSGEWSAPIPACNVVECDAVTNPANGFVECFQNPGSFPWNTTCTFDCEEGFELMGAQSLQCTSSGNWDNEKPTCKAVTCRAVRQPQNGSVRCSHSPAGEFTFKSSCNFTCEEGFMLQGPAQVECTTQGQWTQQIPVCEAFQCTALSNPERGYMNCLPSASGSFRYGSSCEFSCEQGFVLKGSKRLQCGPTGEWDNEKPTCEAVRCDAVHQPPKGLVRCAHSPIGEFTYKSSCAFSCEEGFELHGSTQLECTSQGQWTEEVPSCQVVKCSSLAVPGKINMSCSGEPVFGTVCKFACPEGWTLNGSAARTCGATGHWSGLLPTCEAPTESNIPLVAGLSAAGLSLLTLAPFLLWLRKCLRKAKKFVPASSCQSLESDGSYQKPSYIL
smiles,measurement,setting,value
O=C(CCCN1CCC(O)(c2ccc(Cl)cc2)CC1)c1ccc(F)cc1,outcome,[1],inactive
same,outcome,[2],inactive
same,outcome,[3],inactive
same,outcome,[4],inactive
same,outcome,[5],inactive
same,AC50,[6],9.25 µM (active)
same,outcome,[7],inactive
same,AC50,[8],17.4 µM (active)
same,outcome,[9],inactive
same,AC50,[10],9.8 µM (active)
same,outcome,[11],inactive
same,AC50,[12],9.78 µM (active)
same,outcome,[13],inactive
same,outcome,[14],inactive
same,AC50,[15],10.9 µM (active)
same,outcome,[16],inactive
Oc1cccc2c(O)cccc12,outcome,[1],inactive
same,outcome,[2],inactive
same,outcome,[17],inactive
Cc1ccc(N=Nc2c(O)ccc3ccccc23)c(C)c1,outcome,[1],inactive
same,outcome,[3],inactive
same,outcome,[4],inactive
same,AC50,[5],14.8 µM (active)
same,outcome,[6],inactive
same,outcome,[7],inactive
same,outcome,[8],inactive
same,AC50,[10],19.9 µM (active)
same,outcome,[11],inactive
same,outcome,[12],inactive
same,outcome,[13],inactive
same,outcome,[14],inactive
same,outcome,[15],inactive
same,outcome,[16],inactive
CCOC(C)=O,AC50,[1],26.6 µM (active)
same,outcome,[1],inactive
same,outcome,[2],inactive
same,outcome,[17],inactive
c1cc2cccc3c4cccc5cccc(c(c1)c23)c54,outcome,[1],inactive
same,outcome,[2],inactive
same,outcome,[17],inactive
CCCCCCC(C)(C)C(=O)O,outcome,[1],inactive
Nc1ccc(O)c(C(=O)O)c1,outcome,[1],inactive
same,outcome,[17],inactive
CN(Cc1cnc2nc(N)nc(N)c2n1)c1ccc(C(=O)N[C@@H](CCC(=O)O)C(=O)O)cc1,outcome,[1],inactive
same,outcome,[18],inactive
same,outcome,[3],inactive
same,outcome,[4],inactive
same,outcome,[5],inactive
same,outcome,[6],inactive
same,outcome,[7],inactive
same,outcome,[8],inactive
same,outcome,[9],inactive
same,outcome,[10],inactive
same,outcome,[11],inactive
same,outcome,[12],inactive
same,outcome,[13],inactive
same,outcome,[14],inactive
same,outcome,[15],inactive
same,outcome,[16],inactive
OCCN1CN(CCO)CN(CCO)C1,outcome,[1],inactive
same,outcome,[2],inactive
same,AC50,[18],4.12 µM (active)
same,AC50,[3],31.1 µM (active)
same,AC50,[4],35.5 µM (active)
same,AC50,[5],28 µM (active)
same,AC50,[6],29.2 µM (active)
same,AC50,[7],36.6 µM (active)
same,outcome,[17],inactive
same,AC50,[8],32.1 µM (active)
same,outcome,[9],inactive
same,AC50,[10],14.9 µM (active)
same,AC50,[11],23.1 µM (active)
same,AC50,[12],31.5 µM (active)
same,outcome,[13],inactive
same,outcome,[14],inactive
same,AC50,[15],29 µM (active)
same,AC50,[16],33.9 µM (active)
CN(C)c1ccc(C(=C2C=CC(=[N+](C)C)C=C2)c2ccccc2)cc1,AC50,[1],1.36 µM (active)
same,outcome,[1],inactive
same,outcome,[2],inactive
same,AC50,[3],0.0082 µM (active)
same,AC50,[4],0.0192 µM (active)
same,AC50,[5],0.0082 µM (active)
same,AC50,[6],0.668 µM (active)
same,AC50,[7],0.356 µM (active)
same,outcome,[17],inactive
same,AC50,[8],0.055 µM (active)
same,AC50,[10],0.00948 µM (active)
same,AC50,[11],0.0138 µM (active)
same,AC50,[12],0.0527 µM (active)
same,AC50,[13],2.72 µM (active)
same,outcome,[14],inactive
same,AC50,[15],0.00549 µM (active)
same,AC50,[16],0.0249 µM (active)
O=C1c2ccccc2C(=O)c2c(O)c(O)cc(O)c21,outcome,[1],inactive
same,AC50,[2],21.4 µM (active)
same,outcome,[17],inactive
O=C(O)CCC(F)(F)C(F)(F)C(F)(F)C(F)(F)C(F)(F)F,outcome,[1],inactive
same,outcome,[3],inactive
same,outcome,[4],inactive
same,outcome,[5],inactive
same,outcome,[6],inactive
same,outcome,[7],inactive
same,outcome,[17],inactive
same,outcome,[8],inactive
same,outcome,[9],inactive
same,outcome,[11],inactive
same,outcome,[12],inactive
same,outcome,[13],inactive
same,outcome,[14],inactive
same,outcome,[15],inactive
same,outcome,[16],inactive
O=C1OC2(c3ccccc31)c1cc(I)c(O)c(I)c1Oc1c2cc(I)c(O)c1I,AC50,[19],5.74 µM (active)
Oc1c(Cl)cc(Cl)cc1Sc1cc(Cl)cc(Cl)c1O,AC50,[19],31.1 µM (active) and 29.8 µM (active)
